# Shown is part of a subset that was picked to be rich in hits.
# LmPK inhibitor – LmPK (Leishmania mexicana) enzyme inhibition; 0.37% of 290,000 active; Q27686; AID 1721; purified LmPK, Kinase-Glo ATP luminescence, 1 h; Potency, µM (series often up to 57.5 µM), usual class: inhibitors; active = well fitted curve in the direction sought with a large enough effect; inconclusive = small, poorly fitted or top-dose-only effect, or another doubt; inactive = no such curve, though single readings can be large; an effect the other way counts as inactive or inconclusive
# Target sequence (Q27686 whole entry, looked up): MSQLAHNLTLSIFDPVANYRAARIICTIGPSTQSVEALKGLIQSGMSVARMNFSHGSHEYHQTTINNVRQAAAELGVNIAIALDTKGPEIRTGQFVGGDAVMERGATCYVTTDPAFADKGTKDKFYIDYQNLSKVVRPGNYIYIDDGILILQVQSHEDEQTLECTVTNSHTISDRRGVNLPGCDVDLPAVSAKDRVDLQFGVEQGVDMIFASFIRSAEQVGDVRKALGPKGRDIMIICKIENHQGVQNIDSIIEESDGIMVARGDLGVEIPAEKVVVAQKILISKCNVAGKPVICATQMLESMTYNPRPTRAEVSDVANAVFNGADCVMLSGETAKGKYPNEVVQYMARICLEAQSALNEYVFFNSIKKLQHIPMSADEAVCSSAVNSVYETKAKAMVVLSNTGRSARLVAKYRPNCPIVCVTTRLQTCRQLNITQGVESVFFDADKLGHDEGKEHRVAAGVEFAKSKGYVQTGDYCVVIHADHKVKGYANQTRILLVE
#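 In 50 mM imidazole pH 7.2 with 7 mM MgCl2, LmPK (0.1 nM) turned over PEP (0.5 mM) and ADP (0.1 mM) for 1 h at room temperature. Luciferase read-out of ATP.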
# NS1 function inh – influenza NS1 inhibition; AID 2326; Potency, µM (series often up to 46.1 µM); 0.4% of 270,000 active; also: actives are rising curves; nearly all actives have a fitted effect of over 50% in size
#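 Read-out: OD600 growth recovery of NS1-expressing budding yeast. Cells grown overnight at 30C in -URA glucose medium, washed, resuspended and diluted 1:100 in 2% galactose assay medium, pH 6.0. Same strain lacking NS1 served as positive control.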
# SARS PLP yeast – blocks SARS-CoV papain-like protease in a yeast assay. S. cerevisiae expressing SARS-CoV PLpro, growth rescue. Potency, µM (highest dose often 32.9 µM), hits mostly activators. 0.19% of 330,000 active. AID 485353; also: nearly all actives have a fitted effect of over 55% in size
# CHX counter – counter-screen for Shiga toxin inhibitors: cycloheximide protein synthesis inhibition; cell reporter, cycloheximide protein synthesis inhibition counterscreen; 12% of 300,000 active; max response, %; in the data active = max response mostly above about 13%, no sharp cut-off; inactive = mostly below about 14%; also: read at 38.3 µM for the half of the compounds with a filed dose
# TbPYK inhibitor – blocks Trypanosoma brucei pyruvate kinase; Q57TT1; TbPYK enzyme, Kinase-Glo Plus ATP luminescence, 45 min; Potency, µM (doses to about 76.8 µM), actives largely listed as inhibitors; 0.12% of 410,000 active; active = well fitted curve in the direction sought with a large enough effect; inconclusive = small, poorly fitted or top-dose-only effect, or another doubt; inactive = no such curve, though single readings can be large; an effect the other way counts as inactive or inconclusive; also: nearly all actives have a fitted effect of over 50% in size
#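 In this concentration-response screen, enzyme-free wells defined baseline while DMSO plates tracked drift. Each reaction combined TbPYK, substrate, compound and 130 uM ADP for 45 min at room temperature. Kinase-Glo Plus luminescence gave the signal.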
# Shiga toxin inh – blocks Shiga toxin action in Vero cells. AID 2315. inhibition, % at 38.7 µM. 9.2% of 290,000 active. Vero cells, Shiga toxin protein synthesis inhibition reporter; in the data active = inhibition mostly above about 28%, no sharp cut-off; inactive = mostly below about 43%
# A number is an active result; n = inactive; u = inconclusive; x = no result given; [ ] = remark or other dose. Unless noted, calls follow the shape of the full dose curve.
SMILES,LmPK inhibitor,NS1 function inh,SARS PLP yeast,CHX counter,TbPYK inhibitor,Shiga toxin inh
CCN1C(=O)/C(=C\c2ccc(-c3cccc(C(=O)OC)c3)o2)SC1=Nc1ccc(C(=O)O)cc1,n,n,n,n,x,n
Cc1onc(-c2ccccc2)c1C(=O)Nc1nc(-c2cc(F)ccc2F)cs1,n,n,n,n,n,n
Fc1ccc2nc(N3CCCC3)sc2c1,n,x,n,44,n,85
COc1cccc(S(=O)(=O)NCc2ccc(C(=O)NCC3CCCO3)cc2)c1 (centres undefined),n,n,n,n,n,45
O=C(/C=C/c1ccccc1)CC(=O)c1ccccc1O,n,n,n,25,n,27
COC(=O)c1ccc(-c2nc3ccc(C)cc3o2)cc1,n,n,n,76,n,154
Cc1ccc(-n2nc(C)c3c(C(F)(F)F)cc(-c4cccnc4)nc32)cc1C,x,x,x,x,n,x
Cc1cc(C)cc(NC(=O)c2cccnc2)c1,n,n,n,n,n,n
Nc1ccc(CCc2nc3ccccc3o2)cc1,n,n,n,28,n,n
CCOC(=O)C1(CC2CC2)CCN(C(=O)c2cc(OC)nc3ccccc23)CC1,n,n,n,31,n,88
COc1ccc(N2CSC3=C(C#N)C(c4ccc(OC)c(OC)c4)CC(=O)N3C2)c(OC)c1 (centres undefined),n,n,n,n,7.9µM,n
Cc1[nH]c2ccccc2c1C1=NNC(=Nc2ccc(F)cc2)SC1,n,u,n,n,u,n
O=[N+]([O-])c1cccc2c(N3CCCC3)ccnc12,n,n,n,21,n,n
COc1ccc(-c2nn(-c3ccc(F)cc3F)c3c2cnc2ccc(F)cc23)cc1,x,x,x,x,n,x
CC(=O)O[C@H]1CC[C@@]2(C)C(=CC[C@@H]3[C@H]4CC[C@@H]([C@H](C)C(=O)O)[C@]4(C)CC[C@H]32)C1,x,n,x,x,x,x
NC(=S)Nc1nccc(-c2cccs2)n1,n,x,n,41,n,61
O=c1c2c3c(sc2nc2n1N=C(c1cccs1)CS2)CCCC3,n,n,n,19,u,73
Cc1ccc(OCC(=O)N2CCN(C(=O)c3ccc([N+](=O)[O-])cc3)CC2)cc1,n,n,n,n,n,n
CC(C)c1cc(NCCOCCO)n2c(nc3ccccc32)c1C#N,n,n,n,n,n,n
Cc1cccc(-c2nc3c4ccccc4nc(N4CCN(c5cccc(Cl)c5)CC4)n3n2)c1,x,x,x,x,n,x
Cc1ccc(/C=N/n2c(C)nc3ccccc3c2=O)o1,n,n,n,n,n,n
O=C(O)C1CCC(c2ccc(-c3ccccc3)cc2)CC1 (centres undefined),n,n,n,73.0,n,116.4
CC(=O)c1cccc(NC(=S)NCc2ccco2)c1,n,n,n,n,n,n
O=C(Nc1ccccc1)c1ccc(-c2ccccc2C(F)(F)F)o1,n,n,n,46,n,73
COc1ccc(C(=O)CSc2nccn2C)cc1,n,n,n,29.5,n,67.2
SMILES,LmPK inhibitor,NS1 function inh,SARS PLP yeast,CHX counter,TbPYK inhibitor,Shiga toxin inh
C=CCn1c(SCC(=O)Nc2nnc(C)s2)nnc1C1CC1,n,n,n,16,n,n
Cc1ccc(NC(=O)Cn2cnc3c(oc4ccccc43)c2=O)cc1Cl,x,x,x,x,n,x
CN(C)S(=O)(=O)c1cccc(N=C2NN=C(c3ccccc3)CS2)c1,n,n,n,n,n,n
O=c1[nH]c(-[n+]2ccccc2)c(/C=N/N=C(\[O-])c2ccccc2)s1,n,n,n,18.9,n,40.5
O=C(CSc1nc2ccccc2[nH]1)Nc1c(F)cccc1F,n,n,n,n,n,n
COC(=O)c1c(NC(=O)/C=C/c2ccc(OC)cc2)sc2c1CCC2,x,x,x,x,n,x
O=C(Nc1cccc([N+](=O)[O-])c1)c1cccc(C(=O)Nc2cccc([N+](=O)[O-])c2)c1,n,n,n,n,n,n
COc1ccc(NC(=O)Nc2cccc3c2O[C@H](CN(C)C(=O)Nc2ccc(OC)cc2)[C@@H](C)CN([C@H](C)CO)C3=O)cc1,x,x,n,x,n,x
COC(=O)c1ccccc1S(=O)(=O)N1CCC(NC(=O)C(Cc2cccc(OC)c2OC)NC(C)=O)CC1 (centres undefined),n,n,n,n,n,n
O=C(/C(N=Nc1cccc([N+](=O)[O-])c1)=C(/O)c1ccc(Br)cc1)C(F)(F)F,n,n,n,21.6,x,85.7
COC(=O)c1ccc(COC(=O)CCS(=O)(=O)c2ccc(C)cc2)cc1,n,x,n,n,n,n
O=C(COC(=O)c1ccccc1O)NCCC1=CCCCC1,n,x,n,47,n,90
Cc1ccc(-n2ncc(C(=O)NCCN3CCc4ccccc4C3)c2C2CCN(C(=O)OC(C)(C)C)CC2)cc1,x,x,x,x,n[15.4 µM],x
CCOC(=O)N1CCN(Cc2nc3cc(NC(=O)c4cccs4)ccc3n2CC)CC1,n,n,n,25,n,n
S=c1[nH]nc(-c2cc(-c3ccco3)[nH]n2)n1-c1cccc2ccccc12,7.9µM,n,n,n,u,n
O=C1S/C(=C\c2ccc(N3CCOCC3)o2)C(=O)N1Cc1c(F)cccc1Cl,n,n,n,n,25.1µM,n
O=[N+]([O-])c1cccc(/C=C/c2ccc3cccc(O)c3n2)c1,n,n,n,34.5,n,107.2
CCCCc1nc2c(c3c1C[C@H](C)OC3)CN(C(=O)c1cccnc1)CC2,n[11.5 µM],x,x,x,x,x
Cc1oc2cc(Br)c(O)c(Br)c2c1-c1ccccc1,n,n,n,18,n,59
CCOc1ccc(OCCC(=O)OCC(=O)NCCc2ccc(S(N)(=O)=O)cc2)cc1,x,x,n,x,n,x
NS(=O)(=O)c1ccc(CNC(=O)Cc2ccc(S(=O)(=O)N3CCOCC3)s2)cc1,x,x,n,x,n,x
COc1ccc(CC(=O)Nc2cccc(-c3nnc(-c4cccc(C)c4)o3)c2)cc1OC,n,n,n,46.4,n,52.0
Cc1ccc(CCNC(=O)C(CC(C)C)NS(=O)(=O)c2ccc3c(c2)oc(=O)n3C)cc1 (centres undefined),x,x,x,x,n,x
O=C(Cc1cccs1)N/N=C/C(Br)=C/c1ccccc1,n,n,n,51.5,n,77.1
CCCS(=O)(=O)NC(=O)C1(C)CCN(C(=O)c2ccccc2OC(F)(F)F)C1 (centres undefined),x,x,x,x,n,x
SMILES,LmPK inhibitor,NS1 function inh,SARS PLP yeast,CHX counter,TbPYK inhibitor,Shiga toxin inh
CN(CC(=O)NCc1ccc(Cl)cc1)S(=O)(=O)c1ccc2c(c1)c(=O)n(C)c(=O)n2C,x,x,x,x,n,x
Cc1ccc(C(=O)NCc2ccccn2)cc1Cl,n,n,n,25,n,36
CCOC(=O)COc1ccc2c(c1)c(C(C)=O)c(C)n2-c1ccc(OC)cc1,n,n,n,n,n,145
CC(C)(C)c1ccc(NC(=O)C2CCCN(c3cnccn3)C2)cc1 (centres undefined),n,n,n,16,n,n
CCCCN(C(=O)COC(=O)c1ccc(C=O)cc1)c1c(N)n(CCC)c(=O)[nH]c1=O,x,x,n,x,n,x
CCOc1ccc(NC(=O)C2CC(=O)N(c3ccc(C(C)C)cc3)C2)cc1 (centres undefined),x,x,x,x,n,x
CCOc1ccccc1NC(=O)N1CCc2cc(S(=O)(=O)N3CCC(C)CC3)ccc21,x,x,x,x,n,x
O=C(NCCc1ccccc1)C1CCC(CNS(=O)(=O)c2ccc(F)cc2)CC1 (centres undefined),n,n,n,16,n,n
CCCN(CCC)C(=O)CSc1nc2ccsc2c(=O)n1NC(=O)c1ccccc1,n,n,n,19,n,n
COc1ccc(CC(=O)NC2CCCCCC2)c(OC)c1,n,n,n,8.5,n,n
Cc1ccc(C)c2nc3sc(C(=O)N4CCOCC4)c(N)c3cc12,n,n,n,27,n,58

# Assay outcomes: PubChem BioAssay, National Center for Advancing Translational Sciences (NCATS)
